Source: the supplement of paper PMC11732987, “Enantioselective OTUD7B fragment discovery through chemoproteomics screening and high-throughput optimisation” (Communications Chemistry, 2025)

Tests used:
Experiment in all cases: log2 ratio of Biotin-Ahx-Ub-VS probe labelling (fragment/DMSO); higher = less target engagement (more negative = stronger competition), active = hit call of the paper (q ≤ 0.05, log2 ratio ≤ -1)
Details in all cases: compound concentration: 200 uM; treatment time: 3 h
[1] = biological target: USP9X (UniProt Q93008)
Method in brief: (§1)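 HEK293T lysate (495 µg per sample, in Tris/CHAPS/IGEPAL buffer with protease inhibitors) was exposed in triplicate for 3 h to fragment at 200 µM or to vehicle, then to Biotin-Ahx-Ub-VS at 0.5 µM final for 1 h. Labelled DUBs were enriched on NeutrAvidin, digested with LysC and trypsin, and analysed by diaPASEF LC-MS/MS. Spectronaut label-free quantities were normalised to the global median, and values are average log2 ratios of fragment over vehicle from an unpaired t-test. Only proteins with ≥2 unique peptides were used.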

[2] = biological target: UniProt O00487
Method in brief: as §1

[3] = biological target: UniProt O00507
Method in brief: as §1

[4] = biological target: UniProt P51784
Method in brief: as §1

[5] = biological target: T1, UniProt Q5T2D3
T1 sequence (whole entry): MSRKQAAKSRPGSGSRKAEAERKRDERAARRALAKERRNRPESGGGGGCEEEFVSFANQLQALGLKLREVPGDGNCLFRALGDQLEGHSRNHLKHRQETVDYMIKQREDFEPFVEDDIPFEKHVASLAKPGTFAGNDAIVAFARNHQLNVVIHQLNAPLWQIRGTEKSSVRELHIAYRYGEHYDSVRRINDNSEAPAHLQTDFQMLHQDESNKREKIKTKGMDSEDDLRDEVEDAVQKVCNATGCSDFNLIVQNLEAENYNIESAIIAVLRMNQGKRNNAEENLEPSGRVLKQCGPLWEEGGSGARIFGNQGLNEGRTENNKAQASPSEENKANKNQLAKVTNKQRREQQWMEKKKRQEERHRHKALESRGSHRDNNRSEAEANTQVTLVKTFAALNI
Method in brief: as §1

[6] = biological target: T2, UniProt Q8TE49
T2 sequence (whole entry): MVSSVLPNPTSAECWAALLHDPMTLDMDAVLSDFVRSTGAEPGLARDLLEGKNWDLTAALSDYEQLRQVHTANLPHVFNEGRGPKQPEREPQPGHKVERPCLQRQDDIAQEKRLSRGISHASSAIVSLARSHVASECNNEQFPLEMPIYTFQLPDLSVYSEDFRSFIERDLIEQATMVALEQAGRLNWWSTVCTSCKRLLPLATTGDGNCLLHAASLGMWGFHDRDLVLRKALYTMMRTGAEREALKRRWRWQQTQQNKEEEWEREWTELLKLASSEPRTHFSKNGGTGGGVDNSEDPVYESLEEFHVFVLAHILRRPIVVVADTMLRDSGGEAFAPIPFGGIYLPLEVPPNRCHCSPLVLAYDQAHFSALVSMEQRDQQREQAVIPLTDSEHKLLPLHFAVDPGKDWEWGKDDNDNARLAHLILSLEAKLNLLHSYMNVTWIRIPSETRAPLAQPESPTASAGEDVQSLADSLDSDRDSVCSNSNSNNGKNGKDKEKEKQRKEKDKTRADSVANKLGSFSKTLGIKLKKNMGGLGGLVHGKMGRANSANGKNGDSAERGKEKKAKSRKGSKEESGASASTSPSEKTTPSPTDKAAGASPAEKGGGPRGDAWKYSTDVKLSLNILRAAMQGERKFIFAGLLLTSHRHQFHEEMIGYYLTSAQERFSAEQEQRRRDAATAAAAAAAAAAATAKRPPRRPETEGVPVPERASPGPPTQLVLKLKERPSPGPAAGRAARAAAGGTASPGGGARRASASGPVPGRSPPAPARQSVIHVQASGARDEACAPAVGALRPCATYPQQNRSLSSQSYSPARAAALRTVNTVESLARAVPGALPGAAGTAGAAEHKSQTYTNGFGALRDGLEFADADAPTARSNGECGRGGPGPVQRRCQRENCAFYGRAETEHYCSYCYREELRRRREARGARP
Method in brief: as §1

[7] = biological target: T3, UniProt Q9P2H5
T3 sequence (whole entry): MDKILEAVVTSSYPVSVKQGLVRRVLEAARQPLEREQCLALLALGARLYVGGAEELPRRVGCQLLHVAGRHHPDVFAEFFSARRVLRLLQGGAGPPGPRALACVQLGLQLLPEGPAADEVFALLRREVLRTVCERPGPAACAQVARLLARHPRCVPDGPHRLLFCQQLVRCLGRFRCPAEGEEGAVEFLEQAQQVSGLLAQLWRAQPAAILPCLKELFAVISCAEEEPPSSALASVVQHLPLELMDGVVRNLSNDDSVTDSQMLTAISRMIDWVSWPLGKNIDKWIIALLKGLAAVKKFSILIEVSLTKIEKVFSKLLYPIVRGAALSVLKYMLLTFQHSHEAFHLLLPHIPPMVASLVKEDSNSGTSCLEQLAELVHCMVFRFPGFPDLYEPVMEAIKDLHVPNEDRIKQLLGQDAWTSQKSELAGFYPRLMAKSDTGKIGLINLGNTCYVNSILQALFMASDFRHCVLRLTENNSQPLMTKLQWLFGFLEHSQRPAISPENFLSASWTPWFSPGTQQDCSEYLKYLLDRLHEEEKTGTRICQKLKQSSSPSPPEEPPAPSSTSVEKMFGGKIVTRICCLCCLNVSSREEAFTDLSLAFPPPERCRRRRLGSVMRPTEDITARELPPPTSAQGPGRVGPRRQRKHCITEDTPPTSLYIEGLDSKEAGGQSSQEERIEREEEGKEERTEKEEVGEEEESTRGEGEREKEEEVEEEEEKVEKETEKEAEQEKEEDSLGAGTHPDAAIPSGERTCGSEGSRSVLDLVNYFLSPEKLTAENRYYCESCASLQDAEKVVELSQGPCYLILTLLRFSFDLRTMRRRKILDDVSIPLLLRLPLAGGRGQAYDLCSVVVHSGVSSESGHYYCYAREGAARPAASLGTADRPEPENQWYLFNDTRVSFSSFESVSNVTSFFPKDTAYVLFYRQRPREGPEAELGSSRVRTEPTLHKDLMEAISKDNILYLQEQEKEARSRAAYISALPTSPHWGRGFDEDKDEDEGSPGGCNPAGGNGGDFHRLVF
Method in brief: as §1

[8] = biological target: T4, UniProt Q9UGI0
T4 sequence (whole entry): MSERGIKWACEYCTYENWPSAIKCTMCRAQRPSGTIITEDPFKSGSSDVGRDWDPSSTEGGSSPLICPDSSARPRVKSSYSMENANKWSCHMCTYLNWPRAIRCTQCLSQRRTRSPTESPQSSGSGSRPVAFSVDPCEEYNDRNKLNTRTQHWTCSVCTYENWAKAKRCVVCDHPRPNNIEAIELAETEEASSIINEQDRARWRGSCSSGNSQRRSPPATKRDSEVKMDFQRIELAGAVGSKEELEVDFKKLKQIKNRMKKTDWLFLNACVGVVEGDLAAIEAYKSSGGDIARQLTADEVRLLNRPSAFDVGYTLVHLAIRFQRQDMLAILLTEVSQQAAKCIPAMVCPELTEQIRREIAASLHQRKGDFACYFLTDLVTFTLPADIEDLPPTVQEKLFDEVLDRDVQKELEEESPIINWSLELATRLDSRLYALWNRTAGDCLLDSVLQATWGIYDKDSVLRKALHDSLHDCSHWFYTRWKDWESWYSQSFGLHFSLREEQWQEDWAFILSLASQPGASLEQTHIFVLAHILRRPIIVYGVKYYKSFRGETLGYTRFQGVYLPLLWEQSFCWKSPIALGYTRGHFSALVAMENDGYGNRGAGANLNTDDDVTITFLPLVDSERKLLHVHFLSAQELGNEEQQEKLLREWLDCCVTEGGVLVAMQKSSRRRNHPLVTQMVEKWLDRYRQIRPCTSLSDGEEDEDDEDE
Method in brief: as §1

[9] = biological target: T5, YOD1 (UniProt Q5VVQ6)
T5 sequence (whole entry): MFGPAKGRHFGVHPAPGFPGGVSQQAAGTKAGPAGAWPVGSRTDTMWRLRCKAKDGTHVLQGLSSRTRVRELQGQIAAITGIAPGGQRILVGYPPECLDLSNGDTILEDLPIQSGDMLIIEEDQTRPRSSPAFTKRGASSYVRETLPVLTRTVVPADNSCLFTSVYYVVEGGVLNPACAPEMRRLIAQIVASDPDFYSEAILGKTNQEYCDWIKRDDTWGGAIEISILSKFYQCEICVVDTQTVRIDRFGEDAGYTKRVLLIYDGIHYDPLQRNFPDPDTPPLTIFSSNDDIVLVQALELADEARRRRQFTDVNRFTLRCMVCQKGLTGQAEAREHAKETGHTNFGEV
Method in brief: as §1

Measured: log2 ratio of Biotin-Ahx-Ub-VS probe labelling

Sequence of UniProt O00487 (O00487 whole entry): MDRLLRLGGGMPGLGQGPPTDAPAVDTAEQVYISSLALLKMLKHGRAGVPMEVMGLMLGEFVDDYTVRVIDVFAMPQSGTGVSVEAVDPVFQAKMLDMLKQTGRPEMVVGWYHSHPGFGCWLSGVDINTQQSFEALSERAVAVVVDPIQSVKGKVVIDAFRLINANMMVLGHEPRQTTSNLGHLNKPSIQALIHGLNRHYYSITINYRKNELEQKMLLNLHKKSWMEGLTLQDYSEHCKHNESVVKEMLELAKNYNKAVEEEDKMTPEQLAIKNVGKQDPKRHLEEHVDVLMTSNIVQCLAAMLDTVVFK
Sequence of USP9X (Q93008 whole entry, the tested form may be a part): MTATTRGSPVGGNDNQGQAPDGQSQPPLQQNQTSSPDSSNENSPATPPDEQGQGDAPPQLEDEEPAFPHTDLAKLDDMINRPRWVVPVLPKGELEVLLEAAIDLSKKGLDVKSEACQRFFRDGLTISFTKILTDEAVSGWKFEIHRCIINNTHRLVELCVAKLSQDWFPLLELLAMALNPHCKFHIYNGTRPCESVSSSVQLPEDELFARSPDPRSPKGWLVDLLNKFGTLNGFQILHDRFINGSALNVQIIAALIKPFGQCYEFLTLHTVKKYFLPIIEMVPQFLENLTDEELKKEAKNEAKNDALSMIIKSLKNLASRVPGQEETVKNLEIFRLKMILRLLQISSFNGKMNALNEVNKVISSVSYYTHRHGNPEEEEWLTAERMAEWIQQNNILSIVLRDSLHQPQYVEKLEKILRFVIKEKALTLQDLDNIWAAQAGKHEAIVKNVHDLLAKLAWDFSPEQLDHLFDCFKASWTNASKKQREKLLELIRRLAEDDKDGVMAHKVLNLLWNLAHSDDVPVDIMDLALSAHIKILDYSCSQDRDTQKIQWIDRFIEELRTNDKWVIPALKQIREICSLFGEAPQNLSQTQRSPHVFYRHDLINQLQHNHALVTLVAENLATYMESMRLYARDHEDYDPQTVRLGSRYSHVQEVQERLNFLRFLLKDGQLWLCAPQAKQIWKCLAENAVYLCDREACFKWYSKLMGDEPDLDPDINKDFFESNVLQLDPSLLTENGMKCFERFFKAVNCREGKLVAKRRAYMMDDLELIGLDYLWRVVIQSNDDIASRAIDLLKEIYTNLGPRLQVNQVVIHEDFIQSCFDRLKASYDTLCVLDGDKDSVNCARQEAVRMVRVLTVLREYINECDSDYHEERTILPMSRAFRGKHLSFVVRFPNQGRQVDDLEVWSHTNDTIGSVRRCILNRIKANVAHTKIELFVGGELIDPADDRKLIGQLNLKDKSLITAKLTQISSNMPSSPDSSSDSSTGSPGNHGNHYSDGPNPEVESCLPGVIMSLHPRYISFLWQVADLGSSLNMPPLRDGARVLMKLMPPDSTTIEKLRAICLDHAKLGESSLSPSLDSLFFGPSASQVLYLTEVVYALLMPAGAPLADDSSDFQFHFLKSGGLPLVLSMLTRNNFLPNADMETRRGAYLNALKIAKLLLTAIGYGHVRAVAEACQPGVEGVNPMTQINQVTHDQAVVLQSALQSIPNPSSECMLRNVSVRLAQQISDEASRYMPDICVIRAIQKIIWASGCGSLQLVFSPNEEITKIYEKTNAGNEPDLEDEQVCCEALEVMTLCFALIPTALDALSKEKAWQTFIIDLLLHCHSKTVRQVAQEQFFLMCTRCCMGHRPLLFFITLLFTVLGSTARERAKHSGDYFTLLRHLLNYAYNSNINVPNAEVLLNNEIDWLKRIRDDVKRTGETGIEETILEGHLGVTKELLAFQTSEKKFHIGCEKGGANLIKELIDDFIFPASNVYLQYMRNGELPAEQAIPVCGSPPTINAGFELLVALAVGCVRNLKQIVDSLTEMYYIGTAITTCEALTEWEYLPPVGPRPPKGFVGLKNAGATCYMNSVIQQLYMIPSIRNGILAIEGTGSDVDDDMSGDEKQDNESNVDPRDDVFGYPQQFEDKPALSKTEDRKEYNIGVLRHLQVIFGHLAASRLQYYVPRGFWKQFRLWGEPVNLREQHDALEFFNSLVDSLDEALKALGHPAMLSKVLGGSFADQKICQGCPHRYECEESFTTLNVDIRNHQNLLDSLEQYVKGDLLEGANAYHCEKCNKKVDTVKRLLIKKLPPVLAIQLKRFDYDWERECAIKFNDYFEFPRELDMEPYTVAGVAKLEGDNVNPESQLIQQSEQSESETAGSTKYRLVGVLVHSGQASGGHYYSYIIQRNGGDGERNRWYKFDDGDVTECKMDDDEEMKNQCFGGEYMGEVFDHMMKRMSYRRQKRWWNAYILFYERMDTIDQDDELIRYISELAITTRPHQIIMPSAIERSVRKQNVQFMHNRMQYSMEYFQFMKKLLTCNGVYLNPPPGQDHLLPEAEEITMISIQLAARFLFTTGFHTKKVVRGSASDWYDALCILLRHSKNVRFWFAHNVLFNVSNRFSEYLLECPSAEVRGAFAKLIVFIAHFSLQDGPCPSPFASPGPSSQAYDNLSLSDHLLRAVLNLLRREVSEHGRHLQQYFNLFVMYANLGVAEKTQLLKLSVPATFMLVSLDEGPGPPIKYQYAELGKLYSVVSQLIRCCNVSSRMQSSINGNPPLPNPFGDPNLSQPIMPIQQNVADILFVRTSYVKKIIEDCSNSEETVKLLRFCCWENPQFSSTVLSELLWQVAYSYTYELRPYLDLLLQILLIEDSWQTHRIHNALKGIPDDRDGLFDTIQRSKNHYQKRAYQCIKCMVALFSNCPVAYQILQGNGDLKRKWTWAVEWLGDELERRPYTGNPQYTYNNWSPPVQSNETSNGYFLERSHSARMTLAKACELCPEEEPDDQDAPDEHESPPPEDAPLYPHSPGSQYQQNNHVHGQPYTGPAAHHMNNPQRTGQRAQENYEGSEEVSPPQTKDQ
Sequence of UniProt P51784 (P51784 whole entry): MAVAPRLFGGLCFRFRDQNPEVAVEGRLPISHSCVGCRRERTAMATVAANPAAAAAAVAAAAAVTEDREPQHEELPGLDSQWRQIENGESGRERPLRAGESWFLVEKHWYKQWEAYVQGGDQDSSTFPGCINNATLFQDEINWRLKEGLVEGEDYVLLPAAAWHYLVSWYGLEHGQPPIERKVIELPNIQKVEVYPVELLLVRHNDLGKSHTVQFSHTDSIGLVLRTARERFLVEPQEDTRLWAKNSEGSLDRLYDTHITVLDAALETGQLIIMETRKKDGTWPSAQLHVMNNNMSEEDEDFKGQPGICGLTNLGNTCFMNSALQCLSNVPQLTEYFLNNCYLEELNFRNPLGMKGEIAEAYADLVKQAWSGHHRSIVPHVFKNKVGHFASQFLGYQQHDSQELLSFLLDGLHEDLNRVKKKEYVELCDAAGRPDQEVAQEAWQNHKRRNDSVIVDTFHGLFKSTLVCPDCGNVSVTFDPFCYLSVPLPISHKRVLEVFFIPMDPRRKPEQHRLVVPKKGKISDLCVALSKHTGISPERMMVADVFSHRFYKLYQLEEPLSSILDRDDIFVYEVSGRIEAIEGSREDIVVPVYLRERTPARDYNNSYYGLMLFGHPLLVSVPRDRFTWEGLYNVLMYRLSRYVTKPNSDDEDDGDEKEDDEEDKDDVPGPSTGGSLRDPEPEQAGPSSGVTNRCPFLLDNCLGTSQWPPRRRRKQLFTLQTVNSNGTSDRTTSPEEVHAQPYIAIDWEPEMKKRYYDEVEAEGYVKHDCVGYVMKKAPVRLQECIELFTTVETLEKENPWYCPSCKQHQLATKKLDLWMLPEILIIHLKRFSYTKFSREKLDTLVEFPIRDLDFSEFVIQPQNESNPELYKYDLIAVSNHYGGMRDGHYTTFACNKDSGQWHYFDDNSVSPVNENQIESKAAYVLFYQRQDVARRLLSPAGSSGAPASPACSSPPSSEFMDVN

O=C(CCl)N[C@H]1CCS(=O)(=O)c2ccccc21
inactive: [1] -0.14 | [2] -0.0201 | [3] -0.141 | [4] -0.134 | [5] -0.0599 | [6] -0.609 | [7] -0.0511 | [8] -0.158 | [9] 0.0852
